From PubChem BioAssay (Tox21) come the findings set out here.

Activity calls are given as the source filed them. Where a call stands in place of a potency, no number is given. Calls follow the shape of the full dose curve.

This test is described as follows: G protein-coupled receptor (GPCR) small molecule agonists, calcium flux assay: HEK293 wild type cell line counter screen (AID 1920065). As to conditions: HEK293 WT calcium flux, fluorescence, agonist mode; series mostly up to 57.6 µM. The essentials:
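Tox21 10K compounds, 15 concentrations each in triplicate, pin-transferred in DMSO onto dye-loaded cells; kinetic read at 480/540 nm for 3 min, 1 s intervals.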
For the compound `COc1ccc(NC(C)=O)cc1`, the Potency entry was “inactive”.
The same measure for `c1cnc2cc3c(cc2n1)C1CNCC3C1`: “inactive”; for `OCc1c2ccccc2cc2ccccc12`: “inactive”; for `Oc1ccc(Cl)cc1Sc1cc(Cl)ccc1O`: “inactive”.
Turning to `CCCc1ccccc1`, the Potency result is “inactive”.
The result for `CC(=O)CC(C)=O` reads “inactive”; that for `C=CC(=O)OCCCCCC`, “inactive”; that for `CC(C)(C)C(=O)OCOP(=O)(COCCn1cnc2c(N)ncnc21)OCOC(=O)C(C)(C)C`, “inactive”.
The result for `Oc1ccc(C(c2ccc(O)cc2)C(Cl)(Cl)Cl)cc1` reads “inactive”.
The result for `Nc1cc(S(=O)(=O)O)cc2cc(S(=O)(=O)O)cc(O)c12` reads “inactive”.
Consider `N=C(N=C(N)N)N1CCOCC1`, for which the Potency result is “inactive”.
The result for `Oc1c(Cl)ccc(Cl)c1Cl` reads “inactive”; that for `CC1=CC[C@@]23C[C@@H]1C(C)(C)[C@@H]2CC[C@H]3C`, “inactive”; that for `O=C(O)c1cccc(C(F)(F)F)c1`, “inactive”.
The same measure for `CC(O)Cn1cnc2c1c(=O)n(C)c(=O)n2C` (centres undefined): “inactive”; for `CN(C)CCOC(c1ccc(Cl)cc1)c1ccccn1` (centres undefined): “inactive”; for `O=C(O)c1cc(-c2ccccc2)nc2ccccc12`: “inactive”.
`CC1(C)C(O)C(C)(C)C1O` (centres undefined): the Potency entry was “inactive”.
The same measure for `Cc1ccc(N(C)C)cc1`: “inactive”; for `C/C=C/C(=O)CCCC`: “inactive”; for `CC(C)(c1ccc(O)cc1)c1ccc(O)cc1`: “inactive”.
The result for `C=CCCCCCCCC` reads “inactive”; that for `CC(C)=O`, “inactive”; that for `O=C(O)[C@@H]1[C@H]2C[C@H]3c4[nH]c5ccccc5c4CCN3C[C@@H]2CC[C@@H]1O`, “inactive”.
The result for `C=CC(C)CCC=C(C)C` (centres undefined) reads “inactive”; that for `O=C(O)C(=O)Nc1cccc(-c2nn[nH]n2)c1`, “inactive”.
Turning to `CN(C)N=Nc1ccccc1`, the Potency entry is “inactive”.
In the case of `OCCOc1ccc(OCCO)cc1`, the Potency result was “inactive”.
Regarding `CC1=C(CC(=O)O)c2cc(F)ccc2/C1=C\c1ccc(S(C)=O)cc1` (centres undefined), the Potency result is “inactive”.
In the case of `CC(C)CCCCCCc1ccc(O)cc1`, the Potency entry was “inactive”.
The same measure for `C=CCS(=O)(=O)O`: “inactive”; for `CCCCSCCCC`: “inactive”; for `CCNc1nc(N)nc(Cl)n1`: “inactive”.
For the compound `Cc1ccc(N)cc1[N+](=O)[O-]`, the Potency result is “inactive”.
The same measure for `Cc1c(C)c2c(c(C)c1O)CCC(C)(COc1ccc(CC3SC(=O)NC3=O)cc1)O2` (centres undefined): “inactive”; for `CCCC1O[C@@H]2C[C@H]3[C@@H]4CCC5=CC(=O)C=C[C@]5(C)[C@H]4[C@@H](O)C[C@]3(C)[C@]2(C(=O)CO)O1` (some centres undefined): “inactive”.
The result for `CC(C[N+](C)(C)C)OC(N)=O` (centres undefined) reads “inactive”; that for `O=C(O)CCCCCCCCCCCC(=O)O`, “inactive”; that for `COc1cc(C(=O)N2CCOCC2)cc(OC)c1OC`, “inactive”.
